PubChem BioAssay AID686978 (National Center for Advancing Translational Sciences (NCATS), 2013)
In all, about 420,000 compounds went through this assay and about 64,000 (15%) were called active. Another 27% or so got no clear call; they are omitted. Calls follow the shape of the dose curve; as a rule, active = well fitted inhibition curve with a large enough effect; inconclusive = small, poorly fitted or top-dose-only effect; inactive = flat fitted curve, though single readings scatter. The list is a sample of the results. Where a call stands in place of a potency, no number is given.

Experiment: qHTS for Inhibitors of human tyrosyl-DNA phosphodiesterase 1 (TDP1): qHTS in cells in absence of CPT; also: nearly all actives have a fitted effect of over 55% in size
Settings: DT40 Tdp1-/- hTDP1 cells, no CPT, ATP luminescence, 48 h; activity change, negative = growth inhibition: at 46.2 µM (top of the series)
In short: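 A cellular qHTS used chicken DT40 cells lacking endogenous Tdp1 but carrying stably transfected human TDP1. Compounds were applied without camptothecin, and cell growth kinetics were judged by ATP-dependent luminescence after ≥48 hr.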
Potency is read from the fitted curve at half-maximal effect.

| SMILES | Potency |
| --- | --- |
| COc1ccc(S(=O)(=O)NCC(c2ccco2)N2CCOCC2)cc1 (stereo not given) | inactive |
| COc1ccc(C(=O)NN(C)c2nc(-c3ccccc3)cc(C)c2S(C)(=O)=O)cc1 | 18.4 µM (active) |
| CCC(=O)c1ccc(OC(=O)/C=C/c2cc(OC)c(OC)c(OC)c2)cc1 | inactive |
| COc1ccc(C)cc1NC(=O)CCC(=O)Nc1nnc(C(F)(F)F)s1 | inactive |
| Cc1cccn2c(=O)c3cc(C(=O)NCCN4CCOCC4)c(=N)n(Cc4cccnc4)c3nc12 | 8.2 µM (active) |
| COc1ccc(-c2[nH]nc3c2C(c2ccncc2)C(C#N)=C(N)O3)cc1 (stereo not given) | inactive |
| COC(=O)N(NC(=O)C(O)(C(C)C)C(C)C)c1ccccc1 | inactive |
| COc1ccc(C(=O)NCC2CCCO2)cc1S(=O)(=O)NCc1ccc(Cl)cc1 (stereo not given) | inactive |
| O=C(NC1CCCC1)C1CCN(C(=O)Nc2cccc(Cl)c2)CC1 | inactive |
| O=C(NC(=S)Nc1ccc(Br)cc1F)C1CCCCC1 | inactive |
| CCCc1cc(=O)n2[nH]c(SCc3ccccc3)nc2n1 | inactive |
| O=C(COC(=O)c1cccs1)Nc1ccccc1Cl | inactive |
| CCc1nnc(NC(=O)c2ccc(S(=O)(=O)NC3CCCCC3)cc2)s1 | inactive |
| CCOC(=O)c1ccc(NC2Nc3cc(C)nn3S2)cc1 (stereo not given) | inactive |
| COc1ccc(C(=O)Nc2ccc(NC(=O)C(C)C)nc2)cc1 | inactive |
| CC(=O)c1cccc(Nc2ccc3cc(S(=O)(=O)N4CCC(C)CC4)ccc3n2)c1 | 16.4 µM (active) |
| O=S1(=O)CC/C(=N\Nc2ccc(F)cc2)c2ccsc21 | inactive |
| O=C(CCNC(=O)Cn1ccc2ccccc2c1=O)NCCC1=CCCCC1 | inactive |
| CC(=O)NC(=O)c1ccccc1O | inactive |
| CCOc1ccc(S(=O)(=O)NCCSc2ccccc2)cc1 | inactive |
| O=[N+]([O-])c1cc2ccccc2nc1-c1ccccc1 | inactive |
| C/C=N/N(c1ccccc1)c1ccccc1 | inactive |

| SMILES | Potency |
| --- | --- |
| Oc1ccc(-c2csc(Nc3cccnc3)n2)cc1 | 29.1 µM (active) |
| C[C@@H]1CN([C@@H](C)CO)C(=O)CCCn2cc(nn2)CO[C@H]1CN(C)S(=O)(=O)c1ccc(-n2cccn2)cc1 | inactive |
| O=C1C[C@H]2C=CCc3cccc(c32)CN1Cc1ccccc1 | 20 µM (active) |
| O=C(NCC(c1cccnc1)N1CCc2ccccc21)c1cccc(C(F)(F)F)c1 (stereo not given) | 14.6 µM (active) |
| CSc1ccc(S(=O)(=O)NCC(=O)OCC(=O)NC2(C#N)CCCCC2)cc1[N+](=O)[O-] | inactive |
| COC(=O)C1CCN(C(=O)NC2CC(=O)N(c3ccc4c(c3)OCCO4)C2)CC1 (stereo not given) | inactive |
| CCc1c(-c2ccc(F)cc2)ncn1Cc1cccc(-c2ccccc2)c1 | 11.6 µM (active) |
| CCCNC(=O)NC(=O)COC(=O)CC(NC(N)=O)c1ccc(Cl)cc1 (stereo not given) | inactive |
| CCn1cc(C(=O)N2CCN(c3cc(Cl)ccc3C)CC2)c(=O)c2cc(S(=O)(=O)N3CCCC3)ccc21 | 25.9 µM (active) |
| COc1cc(/C=N/NC(=O)c2ccc(N3CCCC3=O)cc2)ccc1O | 16.4 µM (active) |
| Cc1nnc(OCC(=O)NCCC2=CCCCC2)c2ccccc12 | inactive |
| O=C(N/N=C/c1cccc(O)c1)c1cc2c(ccc3ccccc32)o1 | inactive |
| Cc1nnc(NCCO)c2ccccc12 | inactive |
| O=C(Nc1ncccc1O)c1ccc(S(=O)(=O)N2CCCC2)cc1 | 18.4 µM (active) |
| COCCN(CC(=O)Nc1ccccc1C)S(=O)(=O)c1ccc(S(=O)(=O)N2CCCC2)cc1 | inactive |
| Cc1ccc(S(=O)(=O)n2cccc2CO)cc1 | inactive |
| Cc1nn(-c2ccc(F)cc2)c(Cl)c1/C=C(/CCC(=O)O)c1nc2ccccc2s1 | inactive |
| Cc1cccc(NC(=O)C2CCN(C(=O)NC3CCCCC3)CC2)c1 | inactive |
| Cc1cccc(C(=O)NNC(=O)c2cccc([N+](=O)[O-])c2)c1 | inactive |
| O=C(O)C1OC(C(=O)O)C2C1C(F)(F)C2(F)F (stereo not given) | inactive |
| C=CCn1c(SCc2nnc(-c3ccccc3)o2)nnc1C(O)c1ccccc1 (stereo not given) | inactive |
| O=C(COC(=O)c1cc([N+](=O)[O-])ccc1NCc1ccccc1)NC1CCCCC1 | inactive |

| SMILES | Potency |
| --- | --- |
| O=C(Nc1ccccc1)c1ccccc1Br | inactive |
| NC(=O)C1(Nc2ccc(-c3ccccc3)cc2)CCCC1 | inactive |
| NC(=O)c1ccc(NC(=O)COC(=O)c2ccc([N+](=O)[O-])cc2)cc1 | inactive |
| O=C(NC1CCCCC1)C1CCCN(S(=O)(=O)c2cccs2)C1 (stereo not given) | inactive |
| Cc1ccc(C(=O)N/N=C/c2sc(=O)n(Cc3cccc(C(=O)O)c3)c2Cl)cc1 | inactive |
| CCCC(=O)N1CCC1(C)C(=O)NS(=O)(=O)c1ccc(Cl)cc1 (stereo not given) | inactive |
| Cc1cccc(C(=O)OC(C)CN2CCN(C)CC2)c1 (stereo not given) | inactive |
| Cc1ccc2nc(CNC(=O)c3ccccc3)[nH]c2c1 | inactive |
| CC1CCCN(S(=O)(=O)c2ccc(-c3ccc(=O)[nH]n3)o2)C1 (stereo not given) | inactive |
| O=c1cc(O)nc(SCc2ccccc2Cl)[nH]1 | inactive |
| O=c1[nH]c(/C=C\c2cccc(C(F)(F)F)c2)nc(O)c1[N+](=O)[O-] | inactive |
| C=CCn1c(SCC(=O)Nc2nc3ccccc3s2)nnc1-c1ccccc1O | inactive |
| Cc1ccc(C(=O)N2CCCC(c3ccccc3)=N2)cc1 | inactive |
| COc1cc(/C=C(/NC(=O)c2ccccc2)C(=O)Nc2cccc(O)c2)c([N+](=O)[O-])cc1OC | inactive |
| CCOC(=O)C1(C(F)(F)F)N=C(N(C)C)OC(N(C)C)=N1 | inactive |
| COc1cccc(-c2nc(S(=O)(=O)c3ccc(C)cc3)c(NCc3ccccc3)o2)c1 | 18.4 µM (active) |
| COc1ccccc1C(=O)NCC(=O)OCC(=O)NNC(=O)c1ccc(Br)cc1 | inactive |
| COC(=O)c1sccc1NN1C(=O)c2ccccc2C1=O | inactive |
| COc1cc(C(=O)N2CCC(c3ccncc3)CC2)cc(OC)c1OC | inactive |
| Cc1cccc(-c2noc(-c3ccc(F)cc3)n2)c1 | inactive |
| CCN=C1SC(CC(=O)Nc2ccc(C)cc2)C(=O)N1CC (stereo not given) | inactive |
| Cc1ccc(CCNC(=O)c2nnc(Cc3cccc(F)c3)o2)cc1 | inactive |

| SMILES | Potency |
| --- | --- |
| CC1(C(=O)NS(=O)(=O)Cc2cccc(Cl)c2)CCN1C(=O)Cc1ccccc1 (stereo not given) | inactive |
| COCCCNC(=O)CCc1nc2cccnc2n1Cc1ccc(OC)cc1 | inactive |
| O=C(O)CCCN1C(=O)C2C3c4ccccc4C(c4ccccc43)[C@@H]2C1=O (stereo not given in full) | inactive |
| CCOc1ccc2[nH]c3nc(SCC(=O)NC4CCCC4)nnc3c2c1 | 6.51 µM (active) |
| COCc1c(C(=O)N/N=C\c2cccnc2)nnn1-c1nonc1N | inactive |
| C[C@H]1CN([C@@H](C)CO)C(=O)CCCn2cc(nn2)CO[C@@H]1CN(C)S(=O)(=O)c1cccc(C#N)c1 | inactive |
| CCN(CC)Cc1cc(C(C)=O)ccc1O | inactive |
| O=C(OCC(=O)N1CCc2ccccc21)c1ccc([N+](=O)[O-])cc1 | 29.1 µM (active) |
| NS(=O)(=O)c1ccc(Nc2nc(-c3ccccc3)cs2)cc1 | inactive |
| CCCOP(=O)(c1ccc(N(C)C)cc1)C(O)c1cc(OC)c(OC)c(OC)c1 (stereo not given) | inactive |
| C=CCCC(=O)Nc1nc(C)c(-c2csc(Nc3ccc(Cl)cc3)n2)s1 | 13 µM (active) |
| COCCn1c(CCC(=O)Nc2cc(C)ccc2C)nc2cccnc21 | inactive |
| COc1ccc(Br)cc1C(=O)NC(=S)Nc1cc(-c2nc3ccccc3[nH]2)ccc1C | 14.6 µM (active) |
| Cc1ccc(C)n1-c1nnc(N2CCC(C(=O)NCc3ccc(F)cc3)CC2)s1 | 23.1 µM (active) |
| COc1ccc(NC(=O)N2CCCn3nc(C)cc32)cc1OC | inactive |
| O=C(COC(=O)c1ncc(Cl)c(Cl)c1Cl)NNC(=O)c1ccccc1 | inactive |
| Cc1cccc(-n2c(Cc3cc(=O)[nH]c(=O)[nH]3)nnc2SCC(=O)Nc2cccc(C(F)(F)F)c2)c1 | inactive |
| CCn1cc(C(=O)N2CCN(c3cc(C)ccc3C)CC2)c(=O)c2cc(S(=O)(=O)N(C)C3CCCCC3)ccc21 | 18.4 µM (active) |
| CC1CCN(C(=O)c2cccc(S(=O)(=O)N3CCCc4ccccc43)c2)CC1 | 11.6 µM (active) |
| Cc1[nH]nc(SCC(=O)NCC(C)C)c1[N+](=O)[O-] | inactive |
| COc1cccc(NC(=O)c2csnn2)c1 | inactive |
| Cc1ccc(CNCc2ccc3c(c2)OCO3)c(C)c1 | inactive |

| SMILES | Potency |
| --- | --- |
| O=c1ccc2c(-c3ccccc3S(=O)(=O)O)c3ccc(O)c(O)c3oc-2c1O | 11.6 µM (active) |
| O=C1CC2(CCCCC2)Oc2ccc(OCC(=O)N3CCOCC3)cc21 | inactive |
| CCC(C)[C@@H](C(=O)N1CCNCC1)n1cc(CCCCN)nn1 (stereo not given in full) | inactive |
| COC(=O)Cn1cc(C(=O)c2cccs2)c2ccccc21 | inactive |
| Cc1nc(NCc2ccccc2)c(C(N)=O)c2c1COC(C)(C)C2 | inactive |
| CCCC1NC(=S)NC(C)=C1C(C)=O (stereo not given) | inactive |
| COc1cccc(CNc2nccn(-c3ccc(OC)c(OC)c3)c2=O)c1 | inactive |
| COc1cc(C(C(=O)NC2CCCC2)N(C(=O)c2ccco2)c2ccccc2C(C)=O)cc(OC)c1OC (stereo not given) | inactive |
| Cc1c(CCC(=O)O)c(=O)oc2c(C)c(OCc3ccccc3Cl)ccc12 | inactive |
| COc1ccc(Cn2nnc3c(=O)[nH]c(C4CCN(C(=O)c5ccccc5Cl)CC4)nc32)cc1 | inactive |
| COc1ccc(CCNC(=O)COC(=O)c2ccc[nH]c2=O)cc1 | inactive |
| COc1ccc2oc(C(=O)NCC(Cc3ccccc3)N(C)C)c(C)c2c1 (stereo not given) | inactive |
| O=[N+]([O-])c1ccc(N2CCN(c3ccc(F)cc3)CC2)cn1 | inactive |
| COc1ccccc1CNC(=O)CCn1c(=O)c2ccccc2n(CC(=O)Nc2cccc(Cl)c2)c1=O | 18.4 µM (active) |
| Cc1cc(=O)oc2c(C)c(OCC(=O)NCCc3ccc(S(N)(=O)=O)cc3)ccc12 | inactive |
| O=C(Cc1ccsc1)N1CCN(S(=O)(=O)c2cc(C(F)(F)F)cc(C(F)(F)F)c2)CC1 | inactive |
| CC(NS(=O)(=O)c1ccc(Br)cc1)C(=O)NCC1CCCO1 (stereo not given) | inactive |
| Cc1ccc(NC(=O)CN(C)S(=O)(=O)c2cnc[nH]2)cc1C | inactive |
| CCNC(=O)CC1C(=O)N(c2ccc(F)cc2)C(=O)N1Cc1cccs1 (stereo not given) | inactive |
| Nc1nnnn1/N=C/c1cccc(Br)c1 | inactive |
| c1ccc(-n2nnnc2N2CCOCC2)cc1 | inactive |
| COc1ccc(N2CCN(CCNC(=O)c3nnc(Cc4c(F)cccc4Cl)o3)CC2)cc1 | inactive |
